Experimental data: paper PMC7862700, “An all-to-all approach to the identification of sequence-specific readers for epigenetic DNA modifications on cytosine”

Assays:
Assay in all cases: DAPPL (digital affinity profiling via proximity ligation, sequencing); 10 mM Tris-HCl pH 7.5, 50 mM NaCl, 1 mM DTT, 4% glycerol, room temperature, 30 min; GST-TFs on glutathione beads, 16-mer random dsDNA library, 0.1% formaldehyde crosslink after washing; high values mean tight binding
FLI1 = molecular target: T1, FLI1 (Homo sapiens, UniProt Q01543 1-452); settings: protein: recombinant; tags: N-terminal GST; dsDNA, one strand shown
T1 sequence: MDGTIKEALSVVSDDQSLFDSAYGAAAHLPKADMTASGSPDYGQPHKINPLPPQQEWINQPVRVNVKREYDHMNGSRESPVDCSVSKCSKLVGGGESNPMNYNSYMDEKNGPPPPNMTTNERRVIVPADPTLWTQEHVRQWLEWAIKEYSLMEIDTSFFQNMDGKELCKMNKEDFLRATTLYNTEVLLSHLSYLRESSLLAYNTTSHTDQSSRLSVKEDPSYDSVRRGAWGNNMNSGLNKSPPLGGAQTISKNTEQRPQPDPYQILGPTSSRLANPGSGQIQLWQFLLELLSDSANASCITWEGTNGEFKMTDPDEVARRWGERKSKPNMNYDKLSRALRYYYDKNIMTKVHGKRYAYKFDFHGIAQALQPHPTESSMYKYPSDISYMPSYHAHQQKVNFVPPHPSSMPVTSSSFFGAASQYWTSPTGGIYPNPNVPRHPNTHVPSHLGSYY
Method in brief: (§1)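 Each value of binding signal is a hexamer's read frequency for a factor divided by the same hexamer's frequency in the tag-only sample. Barcoded, bead-captured GST fusions of human transcription factors made in yeast were pooled with that sample and incubated with 200 nmole of a random double-stranded 16-mer DNA library in Tris/NaCl/DTT/glycerol buffer at room temperature for 30 min. Washing, 0.1% formaldehyde crosslinking, proximity ligation, PCR and Illumina NextSeq500 sequencing followed.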

ELK1 = molecular target: T2, ELK1 (Homo sapiens, UniProt P19419 1-428); settings: protein: recombinant; tags: N-terminal GST; dsDNA, one strand shown
T2 sequence: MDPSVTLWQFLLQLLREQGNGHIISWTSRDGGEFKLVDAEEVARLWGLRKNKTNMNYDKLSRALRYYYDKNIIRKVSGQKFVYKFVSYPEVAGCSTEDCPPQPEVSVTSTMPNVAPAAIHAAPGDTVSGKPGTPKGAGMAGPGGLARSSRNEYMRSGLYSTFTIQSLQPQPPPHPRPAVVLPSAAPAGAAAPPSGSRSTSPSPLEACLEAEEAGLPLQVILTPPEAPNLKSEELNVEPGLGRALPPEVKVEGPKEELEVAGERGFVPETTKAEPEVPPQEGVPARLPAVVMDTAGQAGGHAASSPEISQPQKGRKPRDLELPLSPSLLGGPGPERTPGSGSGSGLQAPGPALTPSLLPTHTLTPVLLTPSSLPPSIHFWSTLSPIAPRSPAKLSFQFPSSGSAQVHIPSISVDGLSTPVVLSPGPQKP
Method in brief: as §1

GABPA = molecular target: T3, GABPA (Homo sapiens, UniProt Q06546 1-454); settings: protein: recombinant; tags: N-terminal GST; dsDNA, one strand shown
T3 sequence: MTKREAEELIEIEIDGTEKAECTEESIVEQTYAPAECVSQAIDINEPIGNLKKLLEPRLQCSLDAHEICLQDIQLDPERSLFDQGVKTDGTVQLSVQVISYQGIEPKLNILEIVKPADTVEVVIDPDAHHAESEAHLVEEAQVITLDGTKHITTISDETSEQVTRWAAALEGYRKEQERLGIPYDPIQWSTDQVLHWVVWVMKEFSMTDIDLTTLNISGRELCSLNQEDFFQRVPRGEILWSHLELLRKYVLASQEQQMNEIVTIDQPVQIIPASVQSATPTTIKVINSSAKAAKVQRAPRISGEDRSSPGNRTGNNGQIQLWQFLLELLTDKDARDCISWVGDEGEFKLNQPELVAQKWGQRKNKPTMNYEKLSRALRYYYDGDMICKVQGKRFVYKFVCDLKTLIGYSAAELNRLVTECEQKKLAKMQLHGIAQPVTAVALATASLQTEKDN
Method in brief: as §1

ERG = molecular target: T4, ERG (Homo sapiens, UniProt P11308 1-479); settings: protein: recombinant; tags: N-terminal GST; dsDNA, one strand shown
T4 sequence: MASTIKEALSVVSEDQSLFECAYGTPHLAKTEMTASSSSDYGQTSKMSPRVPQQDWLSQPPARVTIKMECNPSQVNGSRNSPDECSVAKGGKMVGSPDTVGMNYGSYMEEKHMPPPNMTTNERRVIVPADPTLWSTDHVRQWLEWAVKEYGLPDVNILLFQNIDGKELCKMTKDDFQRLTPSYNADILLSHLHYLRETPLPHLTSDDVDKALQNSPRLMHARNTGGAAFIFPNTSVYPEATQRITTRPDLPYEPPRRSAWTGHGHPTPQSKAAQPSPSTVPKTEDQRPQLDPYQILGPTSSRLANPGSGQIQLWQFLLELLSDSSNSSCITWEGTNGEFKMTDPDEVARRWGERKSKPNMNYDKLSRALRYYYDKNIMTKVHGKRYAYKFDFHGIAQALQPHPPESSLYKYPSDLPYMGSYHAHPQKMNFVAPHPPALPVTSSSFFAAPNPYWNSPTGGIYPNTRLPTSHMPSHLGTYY
Method in brief: as §1

ELF1 = ELF1 (Homo sapiens, UniProt P32519 1-619); settings: protein: recombinant; tags: N-terminal GST; dsDNA, one strand shown
ELF1, sequence (P32519 whole entry): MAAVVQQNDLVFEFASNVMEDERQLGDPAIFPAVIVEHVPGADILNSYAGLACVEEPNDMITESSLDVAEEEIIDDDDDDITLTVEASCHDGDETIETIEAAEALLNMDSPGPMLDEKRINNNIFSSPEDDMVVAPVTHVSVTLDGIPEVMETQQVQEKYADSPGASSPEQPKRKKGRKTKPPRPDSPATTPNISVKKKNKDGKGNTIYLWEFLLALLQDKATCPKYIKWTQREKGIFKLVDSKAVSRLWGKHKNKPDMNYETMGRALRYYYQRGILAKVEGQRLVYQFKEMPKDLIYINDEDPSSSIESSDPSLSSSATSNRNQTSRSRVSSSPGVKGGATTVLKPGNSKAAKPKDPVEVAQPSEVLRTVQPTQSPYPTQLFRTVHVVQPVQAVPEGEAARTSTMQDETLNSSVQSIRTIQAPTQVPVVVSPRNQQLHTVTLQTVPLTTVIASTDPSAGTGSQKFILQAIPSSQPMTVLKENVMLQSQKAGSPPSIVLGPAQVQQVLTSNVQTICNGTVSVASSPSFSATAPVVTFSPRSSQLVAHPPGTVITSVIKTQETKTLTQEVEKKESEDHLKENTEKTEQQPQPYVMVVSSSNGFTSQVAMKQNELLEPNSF
Method in brief: as §1

EHF = molecular target: T5, EHF (Homo sapiens, UniProt Q9NZC4 1-300); settings: protein: recombinant; tags: N-terminal GST; dsDNA, one strand shown
T5 sequence: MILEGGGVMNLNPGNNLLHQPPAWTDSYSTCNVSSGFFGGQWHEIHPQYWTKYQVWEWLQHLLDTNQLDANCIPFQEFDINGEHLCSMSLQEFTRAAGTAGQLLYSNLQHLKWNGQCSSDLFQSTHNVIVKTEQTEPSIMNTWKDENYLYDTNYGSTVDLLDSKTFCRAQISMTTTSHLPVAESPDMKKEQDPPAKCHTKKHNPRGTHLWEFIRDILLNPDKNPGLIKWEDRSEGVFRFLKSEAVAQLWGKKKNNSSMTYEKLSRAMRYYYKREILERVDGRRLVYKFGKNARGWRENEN
Method in brief: as §1

SPI1 = SPI1 (Homo sapiens, UniProt P17947 1-270); settings: protein: recombinant; tags: N-terminal GST; dsDNA, one strand shown
Method in brief: as §1

SPIB = SPIB (Homo sapiens, UniProt Q01892 1-262); settings: protein: recombinant; tags: N-terminal GST; dsDNA, one strand shown
SPIB, sequence (Q01892 whole entry): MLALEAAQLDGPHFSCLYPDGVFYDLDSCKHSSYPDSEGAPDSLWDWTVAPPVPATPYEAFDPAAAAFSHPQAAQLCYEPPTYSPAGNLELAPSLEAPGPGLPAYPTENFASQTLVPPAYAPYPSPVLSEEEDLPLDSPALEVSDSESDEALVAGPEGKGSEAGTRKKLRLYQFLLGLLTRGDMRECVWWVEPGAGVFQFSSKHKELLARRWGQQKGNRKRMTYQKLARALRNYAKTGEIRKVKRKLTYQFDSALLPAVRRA
Method in brief: as §1

ELK3 = molecular target: T6, ELK3 (Homo sapiens, UniProt P41970 1-407); settings: protein: recombinant; tags: N-terminal GST; dsDNA, one strand shown
T6 sequence: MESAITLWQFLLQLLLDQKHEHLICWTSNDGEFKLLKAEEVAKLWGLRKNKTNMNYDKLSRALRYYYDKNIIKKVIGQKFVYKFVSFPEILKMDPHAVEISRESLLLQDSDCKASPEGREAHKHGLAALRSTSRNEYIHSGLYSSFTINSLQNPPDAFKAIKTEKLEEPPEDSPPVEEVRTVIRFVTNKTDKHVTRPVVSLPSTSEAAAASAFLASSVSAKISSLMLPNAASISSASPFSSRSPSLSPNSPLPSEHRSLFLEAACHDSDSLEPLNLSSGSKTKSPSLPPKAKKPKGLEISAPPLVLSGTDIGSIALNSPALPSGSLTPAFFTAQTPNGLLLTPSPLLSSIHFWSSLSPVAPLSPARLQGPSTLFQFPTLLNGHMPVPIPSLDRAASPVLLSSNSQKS
Method in brief: as §1

FEV = molecular target: T7, FEV (Homo sapiens, UniProt Q99581 1-238); settings: protein: recombinant; tags: N-terminal GST; dsDNA, one strand shown
T7 sequence: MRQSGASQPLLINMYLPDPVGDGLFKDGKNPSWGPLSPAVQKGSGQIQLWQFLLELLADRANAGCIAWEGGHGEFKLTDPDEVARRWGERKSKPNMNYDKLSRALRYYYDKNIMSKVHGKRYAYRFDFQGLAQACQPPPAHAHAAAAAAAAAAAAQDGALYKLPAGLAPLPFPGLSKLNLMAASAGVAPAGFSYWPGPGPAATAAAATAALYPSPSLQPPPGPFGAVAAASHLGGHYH
Method in brief: as §1

ETV5 = ETV5 (Homo sapiens, UniProt P41161 1-510); settings: protein: recombinant; tags: N-terminal GST; dsDNA, one strand shown
ETV5, sequence (P41161 whole entry): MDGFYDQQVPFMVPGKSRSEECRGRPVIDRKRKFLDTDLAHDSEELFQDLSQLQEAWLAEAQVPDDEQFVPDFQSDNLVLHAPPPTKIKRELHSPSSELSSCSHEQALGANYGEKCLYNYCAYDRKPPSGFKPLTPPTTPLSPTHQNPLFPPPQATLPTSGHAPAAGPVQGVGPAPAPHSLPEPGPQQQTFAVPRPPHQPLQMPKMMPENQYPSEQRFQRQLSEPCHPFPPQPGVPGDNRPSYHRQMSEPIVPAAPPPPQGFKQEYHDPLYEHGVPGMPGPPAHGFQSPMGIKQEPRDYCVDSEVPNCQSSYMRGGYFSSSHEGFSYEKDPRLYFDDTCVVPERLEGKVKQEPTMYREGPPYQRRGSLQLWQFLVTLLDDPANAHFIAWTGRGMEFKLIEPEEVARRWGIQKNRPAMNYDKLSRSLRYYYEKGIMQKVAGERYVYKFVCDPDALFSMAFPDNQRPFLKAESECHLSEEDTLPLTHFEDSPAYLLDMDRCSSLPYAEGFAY
Method in brief: as §1

HSF1 = HSF1 (Homo sapiens, UniProt Q00613 1-529); settings: protein: recombinant; tags: N-terminal GST; chain copies: 3; dsDNA, one strand shown
HSF1, sequence (Q00613 whole entry): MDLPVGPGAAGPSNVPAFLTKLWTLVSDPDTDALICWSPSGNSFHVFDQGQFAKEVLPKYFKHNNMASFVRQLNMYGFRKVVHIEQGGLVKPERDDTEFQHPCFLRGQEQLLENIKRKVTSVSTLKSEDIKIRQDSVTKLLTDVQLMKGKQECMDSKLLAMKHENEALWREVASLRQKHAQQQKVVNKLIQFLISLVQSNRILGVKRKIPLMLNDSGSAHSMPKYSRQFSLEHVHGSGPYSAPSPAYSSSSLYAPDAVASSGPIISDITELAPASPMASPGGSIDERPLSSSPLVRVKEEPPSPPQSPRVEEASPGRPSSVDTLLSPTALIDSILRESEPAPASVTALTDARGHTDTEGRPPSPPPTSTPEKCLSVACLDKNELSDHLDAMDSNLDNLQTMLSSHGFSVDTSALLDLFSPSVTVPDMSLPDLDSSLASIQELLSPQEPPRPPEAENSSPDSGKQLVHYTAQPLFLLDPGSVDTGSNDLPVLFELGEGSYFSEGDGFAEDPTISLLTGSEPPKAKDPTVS
Method in brief: as §1

SPIC = molecular target: T8, SPIC (Homo sapiens, UniProt Q8N5J4 1-248); settings: protein: recombinant; tags: N-terminal GST; dsDNA, one strand shown
T8 sequence: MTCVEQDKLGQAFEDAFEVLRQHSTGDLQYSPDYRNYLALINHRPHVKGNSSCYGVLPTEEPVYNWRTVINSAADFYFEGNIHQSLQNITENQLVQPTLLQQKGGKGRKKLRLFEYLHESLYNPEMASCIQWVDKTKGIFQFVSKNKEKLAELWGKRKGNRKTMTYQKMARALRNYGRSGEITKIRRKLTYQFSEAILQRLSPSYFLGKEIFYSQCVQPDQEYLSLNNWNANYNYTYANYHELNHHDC
Method in brief: as §1

ELF4 = ELF4 (Homo sapiens, UniProt Q99607 1-663); settings: protein: recombinant; tags: N-terminal GST; dsDNA, one strand shown
ELF4, sequence (Q99607 whole entry): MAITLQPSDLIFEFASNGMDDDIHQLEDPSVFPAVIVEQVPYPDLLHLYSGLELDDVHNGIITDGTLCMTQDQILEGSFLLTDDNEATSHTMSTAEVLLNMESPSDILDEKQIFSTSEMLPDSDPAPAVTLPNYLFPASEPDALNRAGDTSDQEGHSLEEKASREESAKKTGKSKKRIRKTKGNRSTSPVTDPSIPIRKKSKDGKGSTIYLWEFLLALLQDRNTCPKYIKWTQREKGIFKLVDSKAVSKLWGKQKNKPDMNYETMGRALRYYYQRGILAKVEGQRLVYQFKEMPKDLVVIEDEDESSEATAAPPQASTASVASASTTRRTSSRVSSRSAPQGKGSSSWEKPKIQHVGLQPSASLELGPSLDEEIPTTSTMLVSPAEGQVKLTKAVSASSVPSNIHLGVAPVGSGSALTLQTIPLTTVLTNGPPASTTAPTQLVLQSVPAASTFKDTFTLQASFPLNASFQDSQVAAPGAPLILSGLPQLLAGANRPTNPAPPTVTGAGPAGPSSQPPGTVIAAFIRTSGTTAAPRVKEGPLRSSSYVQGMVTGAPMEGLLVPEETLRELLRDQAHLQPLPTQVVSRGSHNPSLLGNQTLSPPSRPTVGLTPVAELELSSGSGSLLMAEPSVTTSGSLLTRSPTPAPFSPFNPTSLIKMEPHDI
Method in brief: as §1

ELK4 = molecular target: T9, ELK4 (Homo sapiens, UniProt P28324-2 1-405); settings: protein: recombinant; tags: N-terminal GST; dsDNA, one strand shown
T9 sequence: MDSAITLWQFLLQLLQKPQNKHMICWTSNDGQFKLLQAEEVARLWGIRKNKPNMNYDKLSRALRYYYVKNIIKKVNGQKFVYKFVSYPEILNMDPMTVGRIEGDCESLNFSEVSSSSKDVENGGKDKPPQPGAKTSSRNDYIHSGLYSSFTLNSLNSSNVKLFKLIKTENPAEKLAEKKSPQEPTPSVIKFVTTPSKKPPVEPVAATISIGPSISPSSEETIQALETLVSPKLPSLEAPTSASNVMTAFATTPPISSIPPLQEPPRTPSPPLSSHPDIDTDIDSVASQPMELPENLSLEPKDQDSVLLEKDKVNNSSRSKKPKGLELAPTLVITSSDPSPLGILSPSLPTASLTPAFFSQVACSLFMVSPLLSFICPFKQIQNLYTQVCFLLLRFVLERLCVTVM
Method in brief: as §1

ETV2 = molecular target: T10, ETV2 (Homo sapiens, UniProt O00321 1-342); settings: protein: recombinant; tags: N-terminal GST; dsDNA, one strand shown
T10 sequence: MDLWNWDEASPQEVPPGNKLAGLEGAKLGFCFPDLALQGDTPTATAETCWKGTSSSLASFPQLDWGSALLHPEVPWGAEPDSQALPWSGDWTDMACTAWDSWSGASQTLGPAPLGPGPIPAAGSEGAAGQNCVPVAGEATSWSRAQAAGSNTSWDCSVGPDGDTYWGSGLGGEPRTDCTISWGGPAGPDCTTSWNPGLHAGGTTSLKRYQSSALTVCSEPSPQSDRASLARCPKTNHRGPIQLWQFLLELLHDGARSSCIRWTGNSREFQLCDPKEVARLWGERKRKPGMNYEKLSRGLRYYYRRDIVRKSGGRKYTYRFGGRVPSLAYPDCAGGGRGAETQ
Method in brief: as §1

ELF3 = molecular target: T11, ELF3 (Homo sapiens, UniProt P78545 1-371); settings: protein: recombinant; tags: N-terminal GST; dsDNA, one strand shown
T11 sequence: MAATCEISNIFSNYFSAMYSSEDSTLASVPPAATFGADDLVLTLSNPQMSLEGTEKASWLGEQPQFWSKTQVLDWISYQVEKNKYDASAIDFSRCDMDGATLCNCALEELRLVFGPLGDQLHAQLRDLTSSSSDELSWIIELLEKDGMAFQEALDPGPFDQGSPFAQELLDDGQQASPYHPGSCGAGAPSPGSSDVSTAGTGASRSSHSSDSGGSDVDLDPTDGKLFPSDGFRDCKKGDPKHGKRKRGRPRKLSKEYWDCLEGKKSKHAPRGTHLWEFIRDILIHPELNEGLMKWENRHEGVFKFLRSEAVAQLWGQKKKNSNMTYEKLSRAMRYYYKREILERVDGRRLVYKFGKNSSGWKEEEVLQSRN
Method in brief: as §1

CRX = CRX (Homo sapiens, UniProt O43186 1-299); settings: protein: recombinant; tags: N-terminal GST; dsDNA, one strand shown
CRX, sequence (O43186 whole entry): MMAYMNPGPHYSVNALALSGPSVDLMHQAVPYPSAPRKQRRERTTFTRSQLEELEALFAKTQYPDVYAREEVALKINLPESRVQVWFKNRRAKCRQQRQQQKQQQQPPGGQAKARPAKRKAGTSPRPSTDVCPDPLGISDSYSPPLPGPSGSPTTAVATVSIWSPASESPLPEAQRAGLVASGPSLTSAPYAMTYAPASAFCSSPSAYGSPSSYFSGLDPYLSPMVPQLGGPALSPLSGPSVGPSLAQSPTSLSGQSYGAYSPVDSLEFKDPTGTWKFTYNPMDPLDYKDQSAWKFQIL
Method in brief: as §1

ETV1 = ETV1 (Homo sapiens, UniProt P50549 1-477); settings: protein: recombinant; tags: N-terminal GST; dsDNA, one strand shown
ETV1, sequence (P50549 whole entry): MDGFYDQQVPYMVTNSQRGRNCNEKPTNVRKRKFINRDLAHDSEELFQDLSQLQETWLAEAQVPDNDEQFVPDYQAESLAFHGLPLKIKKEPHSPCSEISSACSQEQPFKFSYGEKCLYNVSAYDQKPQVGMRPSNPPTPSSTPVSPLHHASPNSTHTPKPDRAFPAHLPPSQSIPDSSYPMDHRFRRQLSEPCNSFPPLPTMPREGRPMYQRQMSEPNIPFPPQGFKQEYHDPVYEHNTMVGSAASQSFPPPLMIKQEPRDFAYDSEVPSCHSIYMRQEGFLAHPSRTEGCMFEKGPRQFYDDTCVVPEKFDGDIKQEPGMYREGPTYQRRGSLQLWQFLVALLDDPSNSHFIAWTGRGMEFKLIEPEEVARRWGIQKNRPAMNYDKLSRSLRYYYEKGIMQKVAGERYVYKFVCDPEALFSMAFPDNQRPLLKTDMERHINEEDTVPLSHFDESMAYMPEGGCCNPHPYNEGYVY
Method in brief: as §1

In the case of TAATCT, the binding signal (FLI1) is reported as 1.39 fold enrichment (6-mer frequency, TF over GST control), the binding signal (ELK1) is reported as 1.34 fold enrichment (6-mer frequency, TF over GST control) and the binding signal (GABPA) is reported as 1.33 fold enrichment (6-mer frequency, TF over GST control). The binding signal (ERG) was 1.38 fold enrichment (6-mer frequency, TF over GST control), the binding signal (ELF1) was 1.4 fold enrichment (6-mer frequency, TF over GST control) and the binding signal (EHF) was 1.44 fold enrichment (6-mer frequency, TF over GST control). The binding signal (SPI1) was 1.33 fold enrichment (6-mer frequency, TF over GST control), the binding signal (SPIB) was 1.4 fold enrichment (6-mer frequency, TF over GST control) and the binding signal (ELK3) was 1.46 fold enrichment (6-mer frequency, TF over GST control). The binding signal (FEV) was 1.3 fold enrichment (6-mer frequency, TF over GST control), the binding signal (ETV5) was 1.44 fold enrichment (6-mer frequency, TF over GST control) and the binding signal (HSF1) was 3.55 fold enrichment (6-mer frequency, TF over GST control). For the same sequence, the binding signal (SPIC) was 1.3 fold enrichment (6-mer frequency, TF over GST control), the binding signal (ELF4) was 1.51 fold enrichment (6-mer frequency, TF over GST control) and the binding signal (ELK4) was 1.4 fold enrichment (6-mer frequency, TF over GST control). The binding signal (ETV2) was 1.34 fold enrichment (6-mer frequency, TF over GST control), the binding signal (ELF3) was 1.57 fold enrichment (6-mer frequency, TF over GST control) and the binding signal (CRX) was 5.78 fold enrichment (6-mer frequency, TF over GST control). The binding signal (ETV1) was 1.52 fold enrichment (6-mer frequency, TF over GST control).
